Measured values published in PubChem BioAssay (NCATS).
Results filed as inconclusive are left out. Calls of active or inactive are those of the source. Unless noted, the call rests on the fitted dose curve; in most records, active means well fitted curve in the direction sought with a large enough effect; inconclusive means small, poorly fitted or top-dose-only effect, or another doubt; inactive means no such curve, though single readings can be large; an effect the other way counts as inactive or inconclusive.

What was measured:
[1] = target: Lysosomal acid glucosylceramidase (Homo sapiens) (UniProt P04062); assay: Glucocerebrosidase-p2 (AID 348; in the data active means potency below about 10 µM; further: potency means the concentration at half of the fitted maximal effect); conditions: purified GBA, blue fluorogenic substrate, 40 min
Outline: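 Normal human glucocerebrosidase (0.2 nM) with blue fluorogenic substrate (80 uM final) in citrate/phosphate pH 5.9 with 10mM sodium taurocholate, 0.01% tween-20; 40 min RT, NaOH/glycine stop; fluorescence Ex 365/Em 440; AC50 from a titration from 0.6 nM upwards.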

[2] = AP1 Signaling Pathway (AID 357; active means well fitted curve in either direction with a large enough effect, not every such curve was filed as active;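 further: ME-180 reporter cells stimulated with EGF at its EC50 level; on the % scale 0 is the no-effect control and ±100 the full control effect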); conditions: ME-180 AP-1-bla reporter, EGF-induced, beta-lactamase ratio, 5 h; at 7.69 µM (top of the series) unless noted
Outline: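 In this screen, ME-180 cells in Opti-MEM with 0.5% dialyzed FBS received EC50 EGF and compound titrations for 5 h. AP-1 reporter beta-lactamase was detected via CCF4 ratio, giving AC50 for positive and negative modulators.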

[3] = target: Cytochrome P450 1A2 (Homo sapiens) (UniProt P05177); assay: p450-cyp1a2 (AID 410; calls by dose curve; further: potency means the concentration at half of the fitted maximal effect); conditions: recombinant CYP1A2, luciferin-ME demethylation, luminescence; series mostly up to 57 µM
Outline: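 Read-out is luminescence from luciferin produced by CYP1A2 demethylation of Luciferin-ME (100uM, at Km). Detection reagent stopped the 60 min NADPH-dependent reaction; signals were normalized to 57 uM furafylline.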

[4] = NFAT Signaling Pathway (AID 444; active means well fitted curve in either direction with a large enough effect, not every such curve was filed as active;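 further: carbachol stimulus at about its EC50 of 1 µM final; on the % scale 0 is the no-effect control and ±100 the full control effect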); conditions: Jurkat NFAT-bla M1, carbachol, beta-lactamase ratio, 5 h; at 7.69 µM (top of the series) unless noted
Outline: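 Read-out: CCF4 FRET ratio (460 nm/530 nm) after 1 h RT dye loading, used for %activity and AC50 from titration series. Cells: Jurkat NFAT-β-lactamase/M1 line, treated with compound plus 1 uM carbachol for 5 h, 37 °C.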

[5] = Stat Signaling Pathway (AID 446; active means well fitted curve in either direction with a large enough effect, not every such curve was filed as active;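 further: ME-180 cervical cancer cells given 40 pM IL-6 alongside compound; SIE-controlled beta-lactamase reporter measured as 460/530 nm FRET emission ratio; on the % scale 0 is the no-effect control and ±100 the full control effect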); conditions: ME-180 (cervical carcinoma) SIE beta-lactamase reporter, IL-6 stimulated, 5 h; at 7.69 µM (top of the series) unless noted
Outline: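 Emission at 460 and 530 nm (excitation 405 nm) reports SIE-controlled beta-lactamase in ME-180 cells. Cells received compound with 40 pM IL-6 for 5 hrs at 37 C; data scaled between 300 pM IL-6 and 125 nM JAK-inhibitor controls.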

[6] = target: Glucocorticoid receptor (Homo sapiens) (UniProt P04150); assay: GR-GFP Redistribution (AID 450;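 active means compounds whose dose series gives a full or clear partial fitted curve of increased nuclear translocation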; further: potency means the concentration at half of the fitted maximal effect); conditions: U2OS GR-GFP nuclear translocation, laser cytometry, 2 h
[7] = target: Glucocorticoid receptor (Homo sapiens) (UniProt P04150); assay: GR-EFC Redistribution (AID 451; calls by dose curve; further: potency means the concentration at half of the fitted maximal effect); conditions: CHO-K1 GR-EFC translocation, beta-gal luminescence, 2 h
Outline: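 Translocation of GR-ED fusion to nuclear EA restores b-gal, read by luminescence after 1 h room-temperature detection. Engineered CHO-K1 biosensor cells, 1,000/well, exposed 2 h at 37 C to titrations up to 46 uM final.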

[8] = target: Mitogen-activated protein kinase 10 (Mus musculus) (UniProt Q61831); assay: JNK3 AlphaScreen Assay (AID 530; active means well fitted curve in either direction with a large enough effect, not every such curve was filed as active;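 further: kinase came from lysate of stimulated human HepG2 cells; signal reports phosphorylation of biotinylated GST-cJun 1-79 at Ser73 with 10 µM ATP; on the % scale 0 is the no-effect control and ±100 the full control effect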); conditions: JNK3 lysate, c-Jun phosphorylation; series mostly up to 57.1 µM
Outline: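 Kinase buffer: 20 mM Tris-HCl pH 7.6, 10 mM MgCl2, 1 mM DTT, 0.1 mM Na3VO4, 0.01% Tween-20; ATP 10 uM. Substrate biotin-GST-cJun(1-79), enzyme from activated HepG2 lysates. Detection by Ser73 phospho-antibody AlphaScreen.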

[9] = target: 3',5'-cyclic-AMP phosphodiesterase 4B (Homo sapiens) (UniProt Q07343); assay: qHTS Assay for Inhibitors of PDE-IV (AID 607; active means well fitted activation curve with a large enough effect in the main read-out, with a control signal flat, not every such curve was filed as active; further: % of control where 0% means no effect); conditions: HEK293 ACTOne CNG channel cells, membrane potential fluorescence; series mostly up to 22.9 µM
Outline: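 The readout is membrane depolarisation from a cAMP-sensing CNG channel, detected with a potential dye at ex 535/em 590. Cells were HEK293-derived (endogenous PDE-IV) at 1000 cells/well, titrated up to 22.9 uM final.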

[10] = qHTS Assay for Lipid Storage Modulators (AID 1519; calls by dose curve); conditions: Drosophila S3 cells, BODIPY lipid droplet/cell ratio, laser cytometry, cells loaded with oleic acid; for activity change, negative = inhibition: at 57.5 µM (top of the series)
Outline: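 Cells seeded at 5,000 per well were treated with compounds over a concentration series and loaded with oleic acid (400 uM, as added). Lipid droplet fluorescence (488 nm excitation, 500-530 nm channel) was read by laser-scanning cytometry and normalized to 20 uM Triacsin C.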

[11] = target: Dual specificity protein kinase CLK4 (Homo sapiens) (UniProt Q9HAZ1); assay: qHTS Assay for Inhibitors of CDC-like Kinase 4 (Kinase-Glo Assay) (AID 1770); conditions: recombinant Clk4, Kinase-Glo ATP depletion luminescence; series mostly up to 66.7 µM; further: nearly all actives have a fitted effect of over 65% in size; further: potency means the concentration at half of the fitted maximal effect
Outline: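 Clk4 25 nM, RS peptide 100 uM, ATP 1 uM, pH 7.5 Tris, 10 mM MgCl2, 2.5 mM DTT; 4.5 h RT; ATP depletion read by Kinase-Glo luminescence.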

[12] = target: Dual specificity protein kinase CLK4 (Homo sapiens) (UniProt Q9HAZ1); assay: qHTS Assay for Inhibitors of CDC-like Kinase 4 (ADP-Glo Assay) (AID 1771); conditions: recombinant CLK4, ADP-Glo luminescence; series mostly up to 80 µM; further: nearly all actives have a fitted effect of over 70% in size; further: potency means the concentration at half of the fitted maximal effect
Outline: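 In this ADP-Glo format, 1 uM ATP and 100 uM RS peptide served as substrates for 25 nM Clk4 in Mg2+/EGTA/DTT/Triton buffer; reactions ran 1 hr at room temperature before luminescent ADP quantification.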

[13] = target: Dual specificity protein kinase CLK4 (Homo sapiens) (UniProt Q9HAZ1); assay: qHTS Assay for Inhibitors of CDC-like Kinase 4 (ADP-FP Assay) (AID 1795); conditions: Transcreener ADP fluorescence polarization; series mostly up to 50 µM; further: nearly all actives have a fitted effect of over 60% in size; further: potency means the concentration at half of the fitted maximal effect
Outline: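 Kinase activity was followed as ADP output, converted from fluorescence polarization with a calibration curve. Reactions ran one hour at low ATP (1 uM) with RS peptide substrate.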

[14] = target: Ubiquitin carboxyl-terminal hydrolase 1 (Homo sapiens) (UniProt O94782); assay: Inhibitors of USP1/UAF1: Pilot qHTS (AID 504865); conditions: purified USP1/UAF1, Ub-rhodamine cleavage fluorescence; series mostly up to 54.9 µM;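 further: rhodamine fluorescence freed from ubiquitin-rhodamine substrate followed over time; top concentration of the series differs between compounds; on the % scale 0 is the no-effect control and ±100 the full control effect; nearly all actives have a fitted effect of over 35% in size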
Outline: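 Enzyme-free wells gave the negative control, while test wells held 1nM USP1/UAF1 preincubated with compound for 15 min at room temperature. Ub-Rho at 150nM final started the reaction, and fluorescence at 480/540 nm was recorded kinetically.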

[15] = Primary qHTS for small molecule stabilizers of the endoplasmic reticulum resident proteome: Secreted ER Calcium Modulated Protein (SERCaMP) assay (AID 1508630); conditions: SH-SY5Y GLuc-SERCaMP (Gaussia luciferase released on ER calcium loss) secretion, thapsigargin, luminescence; series mostly up to 38.4 µM; further: on the % scale 0 is the no-effect control and ±100 the full control effect
Outline: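 The SH-SY5Y reporter protocol was run at 3 concentrations up to 38.3 uM (primary) or 11 concentrations (follow-up): 16 h compound, 100 nM thapsigargin for 4 h, then extracellular luciferase luminescence.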

[16] = target: Cytochrome P450 3A4 (Homo sapiens) (UniProt P08684); assay: qHTS Assay for Activators of Cytochrome P450 3A4 (AID 885); conditions: recombinant CYP3A4, Luciferin-PPXE luminescence, 60 min; series mostly up to 57.1 µM; further: nearly all actives have a fitted effect of over 65% in size
Outline: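 Activators are scored by enhanced luminescence from CYP3A4 conversion of luciferin-PPXE (25uM, equal to KM) to luciferin, after 60 min at RT with an NADPH-regenerating system.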

[17] = measured here: cell count channel max response
[18] = measured here: lipid channel max response

Sequence of Lysosomal acid glucosylceramidase (Homo sapiens) (P04062 whole entry, looked up): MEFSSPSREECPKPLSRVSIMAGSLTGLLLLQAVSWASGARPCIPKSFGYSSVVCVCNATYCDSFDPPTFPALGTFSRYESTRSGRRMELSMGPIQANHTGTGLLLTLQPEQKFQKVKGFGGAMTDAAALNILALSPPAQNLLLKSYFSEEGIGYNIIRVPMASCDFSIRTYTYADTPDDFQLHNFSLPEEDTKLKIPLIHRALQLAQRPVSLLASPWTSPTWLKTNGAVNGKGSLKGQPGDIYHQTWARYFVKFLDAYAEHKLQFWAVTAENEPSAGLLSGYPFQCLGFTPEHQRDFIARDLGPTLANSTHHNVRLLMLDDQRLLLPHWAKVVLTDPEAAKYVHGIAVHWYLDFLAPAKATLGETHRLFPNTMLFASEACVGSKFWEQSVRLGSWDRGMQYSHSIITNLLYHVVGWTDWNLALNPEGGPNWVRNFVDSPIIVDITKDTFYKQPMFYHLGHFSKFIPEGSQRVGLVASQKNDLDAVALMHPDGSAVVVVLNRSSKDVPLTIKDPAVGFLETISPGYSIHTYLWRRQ
Sequence of Cytochrome P450 3A4 (Homo sapiens) (P08684 whole entry, looked up): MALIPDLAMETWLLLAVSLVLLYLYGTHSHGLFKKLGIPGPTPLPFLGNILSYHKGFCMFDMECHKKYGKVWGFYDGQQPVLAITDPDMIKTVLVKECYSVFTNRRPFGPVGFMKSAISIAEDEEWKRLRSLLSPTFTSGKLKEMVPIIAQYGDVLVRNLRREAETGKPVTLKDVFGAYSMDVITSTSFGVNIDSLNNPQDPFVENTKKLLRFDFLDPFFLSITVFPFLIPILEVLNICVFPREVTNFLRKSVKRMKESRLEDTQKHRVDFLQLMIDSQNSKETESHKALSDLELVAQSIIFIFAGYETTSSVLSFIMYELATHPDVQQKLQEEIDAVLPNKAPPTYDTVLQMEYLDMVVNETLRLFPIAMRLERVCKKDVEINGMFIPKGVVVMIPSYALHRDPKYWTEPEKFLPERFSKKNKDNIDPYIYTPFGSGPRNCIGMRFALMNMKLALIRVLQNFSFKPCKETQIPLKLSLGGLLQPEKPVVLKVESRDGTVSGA
Sequence of 3',5'-cyclic-AMP phosphodiesterase 4B (Homo sapiens) (Q07343 whole entry, looked up): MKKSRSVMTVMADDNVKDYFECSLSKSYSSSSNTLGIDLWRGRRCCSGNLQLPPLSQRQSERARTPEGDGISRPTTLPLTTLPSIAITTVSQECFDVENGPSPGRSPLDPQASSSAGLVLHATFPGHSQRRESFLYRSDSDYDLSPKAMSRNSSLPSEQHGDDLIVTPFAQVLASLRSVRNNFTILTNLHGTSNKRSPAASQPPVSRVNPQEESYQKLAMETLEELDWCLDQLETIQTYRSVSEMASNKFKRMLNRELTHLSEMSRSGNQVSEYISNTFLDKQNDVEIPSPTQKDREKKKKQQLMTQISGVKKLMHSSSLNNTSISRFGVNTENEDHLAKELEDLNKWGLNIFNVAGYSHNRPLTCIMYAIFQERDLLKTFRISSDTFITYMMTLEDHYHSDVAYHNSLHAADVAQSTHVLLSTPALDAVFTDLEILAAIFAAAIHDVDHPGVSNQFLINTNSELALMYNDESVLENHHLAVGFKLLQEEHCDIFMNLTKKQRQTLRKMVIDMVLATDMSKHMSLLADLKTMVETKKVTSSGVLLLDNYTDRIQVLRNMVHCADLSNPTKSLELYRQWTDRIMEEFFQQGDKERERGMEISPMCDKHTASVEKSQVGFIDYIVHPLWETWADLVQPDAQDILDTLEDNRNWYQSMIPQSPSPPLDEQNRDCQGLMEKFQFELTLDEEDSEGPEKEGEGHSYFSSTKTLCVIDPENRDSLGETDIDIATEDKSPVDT
Sequence of Ubiquitin carboxyl-terminal hydrolase 1 (Homo sapiens) (O94782 whole entry, looked up): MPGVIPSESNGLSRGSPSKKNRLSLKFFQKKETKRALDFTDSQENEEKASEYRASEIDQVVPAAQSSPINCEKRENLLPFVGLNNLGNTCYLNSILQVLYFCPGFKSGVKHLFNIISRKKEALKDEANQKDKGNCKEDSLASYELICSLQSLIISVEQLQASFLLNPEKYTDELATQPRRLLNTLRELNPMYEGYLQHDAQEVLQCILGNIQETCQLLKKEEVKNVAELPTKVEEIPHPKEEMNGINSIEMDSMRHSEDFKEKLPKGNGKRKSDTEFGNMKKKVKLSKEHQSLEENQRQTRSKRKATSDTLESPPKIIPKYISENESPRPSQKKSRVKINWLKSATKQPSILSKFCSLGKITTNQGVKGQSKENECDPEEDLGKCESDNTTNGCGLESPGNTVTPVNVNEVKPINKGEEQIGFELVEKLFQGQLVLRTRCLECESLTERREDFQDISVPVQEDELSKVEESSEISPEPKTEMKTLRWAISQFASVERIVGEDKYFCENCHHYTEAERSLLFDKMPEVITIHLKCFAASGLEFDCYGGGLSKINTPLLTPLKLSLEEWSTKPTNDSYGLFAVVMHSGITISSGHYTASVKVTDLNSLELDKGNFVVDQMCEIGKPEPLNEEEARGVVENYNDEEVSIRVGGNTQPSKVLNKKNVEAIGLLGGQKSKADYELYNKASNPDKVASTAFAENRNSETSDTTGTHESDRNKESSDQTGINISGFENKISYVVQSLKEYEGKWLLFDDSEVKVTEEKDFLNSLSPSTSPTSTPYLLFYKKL
Sequence of Cytochrome P450 1A2 (Homo sapiens) (P05177 whole entry, looked up): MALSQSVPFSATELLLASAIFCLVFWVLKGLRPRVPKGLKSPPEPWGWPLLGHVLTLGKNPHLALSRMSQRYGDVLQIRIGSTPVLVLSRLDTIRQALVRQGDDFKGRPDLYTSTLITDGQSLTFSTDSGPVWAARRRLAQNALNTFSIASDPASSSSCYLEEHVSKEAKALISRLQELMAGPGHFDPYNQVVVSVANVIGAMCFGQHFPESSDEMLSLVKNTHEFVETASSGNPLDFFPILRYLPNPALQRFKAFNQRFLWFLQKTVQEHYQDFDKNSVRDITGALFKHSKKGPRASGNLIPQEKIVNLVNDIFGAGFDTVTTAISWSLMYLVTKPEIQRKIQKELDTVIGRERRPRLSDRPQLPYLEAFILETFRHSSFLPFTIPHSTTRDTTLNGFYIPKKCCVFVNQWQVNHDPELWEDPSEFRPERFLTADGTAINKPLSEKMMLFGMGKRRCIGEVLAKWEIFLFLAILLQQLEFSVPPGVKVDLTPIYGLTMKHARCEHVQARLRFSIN
Sequence of Glucocorticoid receptor (Homo sapiens) (P04150 whole entry, looked up, the tested form may be a part): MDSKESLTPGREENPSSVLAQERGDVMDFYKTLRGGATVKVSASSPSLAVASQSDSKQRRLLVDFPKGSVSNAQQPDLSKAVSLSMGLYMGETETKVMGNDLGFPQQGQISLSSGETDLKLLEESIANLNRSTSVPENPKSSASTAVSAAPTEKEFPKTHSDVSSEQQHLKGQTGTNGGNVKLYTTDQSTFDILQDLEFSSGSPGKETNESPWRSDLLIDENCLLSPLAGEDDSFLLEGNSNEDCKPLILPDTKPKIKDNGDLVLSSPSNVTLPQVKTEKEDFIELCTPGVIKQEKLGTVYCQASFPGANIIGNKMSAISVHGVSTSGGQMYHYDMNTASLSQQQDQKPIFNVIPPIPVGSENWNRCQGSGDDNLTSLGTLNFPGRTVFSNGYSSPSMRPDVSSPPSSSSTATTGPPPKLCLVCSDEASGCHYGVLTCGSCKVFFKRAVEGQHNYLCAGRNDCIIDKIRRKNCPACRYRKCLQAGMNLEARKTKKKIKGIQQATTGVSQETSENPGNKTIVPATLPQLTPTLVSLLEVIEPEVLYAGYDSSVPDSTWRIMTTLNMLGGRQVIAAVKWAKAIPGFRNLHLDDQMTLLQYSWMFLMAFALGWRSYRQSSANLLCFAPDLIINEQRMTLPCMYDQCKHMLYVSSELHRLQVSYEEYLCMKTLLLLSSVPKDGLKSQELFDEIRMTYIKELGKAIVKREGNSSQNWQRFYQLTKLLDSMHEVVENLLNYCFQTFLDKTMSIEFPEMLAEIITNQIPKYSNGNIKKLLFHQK
Sequence of Dual specificity protein kinase CLK4 (Homo sapiens) (Q9HAZ1 whole entry, looked up): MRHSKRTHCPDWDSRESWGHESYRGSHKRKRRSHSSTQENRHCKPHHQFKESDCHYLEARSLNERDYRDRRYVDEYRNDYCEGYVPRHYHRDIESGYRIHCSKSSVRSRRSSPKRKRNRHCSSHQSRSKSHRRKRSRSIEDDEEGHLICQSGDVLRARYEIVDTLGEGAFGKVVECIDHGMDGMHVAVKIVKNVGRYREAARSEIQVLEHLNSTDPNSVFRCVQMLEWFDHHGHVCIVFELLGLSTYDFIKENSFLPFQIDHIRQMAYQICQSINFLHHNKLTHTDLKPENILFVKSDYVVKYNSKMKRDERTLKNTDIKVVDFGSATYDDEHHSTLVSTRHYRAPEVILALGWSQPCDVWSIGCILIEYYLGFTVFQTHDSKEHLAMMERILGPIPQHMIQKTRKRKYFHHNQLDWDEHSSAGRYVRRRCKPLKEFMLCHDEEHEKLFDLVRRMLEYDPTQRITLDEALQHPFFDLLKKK

Row | SMILES | Potency [1] | activity change, negative = inhibition [2] | Potency [3] | activity change, negative = inhibition [4] | activity, negative = inhibition [5] | Potency [6] | Potency [7] | outcome [8] | Potency [9] | activity change, negative = inhibition [10] | max response [10, 17] [%] | max response [10, 18] [%] | Potency [11] | Potency [12] | Potency [13] | Potency [14] | Potency [15] | Potency [16]
1 | Cc1nc2cnc(N3CCN(C)CC3)nc2n(C)c1=O | > 11.4 µM (inactive) | 2.98% (inactive) | 12.6 µM (active) | 8.62% (inactive) | -15% (inactive) | > 9.22 µM (inactive) | > 46 µM (inactive) | inactive | inactive | 3.28% (inactive) | 5.81 | 7.23 | inactive | inactive | inactive | inactive | inactive | 
2 | COCCNc1ncnc2ccc(-c3ccoc3)cc12 | > 11.4 µM (inactive) | -23.8% (inactive) | 15.8 µM (active) | 11.2% (inactive) | -12.8% (inactive) | > 46 µM (inactive) | > 46 µM (inactive) | inactive |  | 0.0459% (inactive) | 6.14 | 3.39 | 0.891 µM (active) | 1 µM (active) | 0.224 µM (active) | inactive | inactive | 
3 | O=c1c(-c2ccc(F)c(F)c2)nc2cncnc2n1C1CC1 | > 11.4 µM (inactive) | 3.77% (inactive) | 0.1 µM (active) | 7.2% (inactive) | -6.38% (inactive) | > 9.22 µM (inactive) | > 46 µM (inactive) | inactive | inactive | 8.82% (inactive) | 20.3 | 27.4 | inactive | inactive | inactive | inactive | inactive | inactive
4 | COCCNc1nc(-c2ccccc2OC)nc2ccccc12 | > 2.29 µM (inactive) | 12.5% (inactive) | 0.794 µM (active) | 8.54% (inactive) | 7.08% (inactive) | > 46 µM (inactive) | > 46 µM (inactive) | inactive | inactive | 6.78% (inactive) | 15.3 | 15.6 | inactive | inactive | inactive | inactive | inactive | inactive
5 | O=c1c(-c2cccs2)nc2cncnc2n1Cc1ccccc1 | > 11.4 µM (inactive) | -16.8% (inactive) | 2.51 µM (active) | 1.15% (inactive) | 7.21% (inactive) | > 9.22 µM (inactive) | > 46 µM (inactive) | inactive |  | 1.03% (inactive) | 22.1 | 21.4 | inactive | inactive | inactive | inactive | inactive | inactive
6 | CC(=O)NCCNc1ncncc1-c1ccccc1C | > 11.4 µM (inactive) | 10.6% (inactive) | 25.1 µM (active) | 5.27% (inactive) | 8.22% (inactive) | > 46 µM (inactive) | > 46 µM (inactive) | inactive | inactive | 6.81% (inactive) | 17.2 | 23 | inactive | inactive | inactive | inactive | inactive | inactive
